# Test results taken from ChEMBL document CHEMBL3433997, “St. Jude Leishmania screening dataset” (2016).
# Tests used:
# Assay type in all cases: functional
# [1] = target: Solute carrier family 2, facilitated glucose transporter member 1 (Homo sapiens) (UniProt P11166); assay: ST_JUDE_LEISH: Cytotoxicity at 2uM final concentration against transgenic Leishmania Mexicana promastigotes LmGLUT1 that are glucose transport deficient and complemented with the human glucose transporter GLUT1. Activity is measured by DNA content using SYBR green in vitro
# Solute carrier family 2, facilitated glucose transporter member 1 (Homo sapiens), sequence (P11166 whole entry): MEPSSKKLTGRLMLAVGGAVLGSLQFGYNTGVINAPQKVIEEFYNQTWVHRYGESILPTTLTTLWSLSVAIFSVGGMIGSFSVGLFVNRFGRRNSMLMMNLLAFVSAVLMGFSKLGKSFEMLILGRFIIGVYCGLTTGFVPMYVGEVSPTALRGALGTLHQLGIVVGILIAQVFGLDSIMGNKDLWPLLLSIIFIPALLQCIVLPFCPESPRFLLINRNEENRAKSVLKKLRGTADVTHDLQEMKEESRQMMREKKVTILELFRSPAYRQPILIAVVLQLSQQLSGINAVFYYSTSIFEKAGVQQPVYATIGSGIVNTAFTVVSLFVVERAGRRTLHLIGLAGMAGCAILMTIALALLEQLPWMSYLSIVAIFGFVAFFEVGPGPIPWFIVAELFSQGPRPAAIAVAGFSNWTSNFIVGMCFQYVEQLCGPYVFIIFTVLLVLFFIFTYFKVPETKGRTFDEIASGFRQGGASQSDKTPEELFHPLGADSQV
# [2] = target: Hexose transporter 1 (Plasmodium falciparum) (UniProt O97467); assay: ST_JUDE_LEISH: Cytotoxicity at 2uM final concentration against transgenic Leishmania Mexicana promastigotes LmPfHT that are glucose transport deficient and complemented with the Plasmodium falciparum hexose transporter. Activity is measured by DNA content using SYBR green in vitro
# [3] = target: Glucose transporter (Leishmania mexicana) (UniProt O61059); assay: ST_JUDE_LEISH: Cytotoxicity at 2uM final concentration against transgenic Leishmania Mexicana promastigotes LmGT2 that are glucose transport deficient and complemented with the L. Mexicana glucose transporter 2. Activity is measured by DNA content using SYBR green in vitro
SMILES,inhibition [1] [%],inhibition [2] [%],inhibition [3] [%]
COc1cccc(CNC(=O)[C@@H]2CN(C(=O)c3ccccc3)CCN2)c1,-0.92,0.03,0.71
CC(C)C[C@@H](/C=N/N1CCOC1=O)NC(=O)[C@H](CC(C)C)NC(=O)c1ccc(F)cc1,7.39,11.5,6.1
Cc1cnc(C(=O)Nc2cccc(-c3ccc(-c4nc5cc(C(F)(F)F)ccc5[nH]4)s3)c2)cn1,8.07,5.21,6.71
N#Cc1ccc2c(c1)CCN(CCC1CCC(Nc3ncnc4ccccc34)CC1)C2 (stereo not drawn),10.7,3.96,4.21
COc1cc(Cc2cnc(N)nc2N)ccc1OCc1cccc(Oc2ccccc2)c1,2.15,1.48,0.19
O=C1C(c2ccccc2)=C(Nc2cccc([N+](=O)[O-])c2)c2ccccc21,4.58,3.72,9.44
O=c1cc(NCCCNCc2cc3c(Cl)cc(Cl)cc3[nH]2)[nH]c2ccccc12,-0.67,-0.16,-0.14
Cc1cc(-c2ccc3c(c2)CCN(CCC2CCC(NC(=O)/C=C/c4cccc(F)c4)CC2)CC3)on1 (stereo not drawn),2.32,0.47,3.42
COc1cccc(CNC(=O)NC2CCN(c3ccnc(Nc4ccc(F)cc4)n3)C2)c1 (stereo not drawn),-1.2,-0.35,-1.51
COc1ccc(NC(=O)Nc2ccc(-c3ccncc3)c(C(F)(F)F)c2)cc1N1CCN(C)CC1,13.1,12.6,9.27
Nc1c(I)cc(C(=O)Nc2ccc3nc4c(c(N)c3c2)CCCC4)cc1I,2.52,1.16,1.17
COc1ccc(Oc2cnc(N)nc2N)c(C(C)C)c1,4.31,5.88,2.01
Cc1nc(N)nc(N)c1Oc1cccc(Cl)c1,3.72,0.81,0.35
CCN(CC)CCN(Cc1ccc(-c2ccc(C#N)cc2)cc1)C(=O)Cn1c(CCc2cccc(F)c2F)nc(=O)c2ccccc21,2.37,0.54,3
CCCN(CCC)C(=O)c1cc(C(=O)N[C@@H](Cc2ccccc2)[C@H](O)CNCc2cccc(OC)c2)cc(N2CCCCS2(=O)=O)c1,4.58,5.76,5.14
O=C(/C=C/c1ccc(Cl)c(Cl)c1)NCCCCCN1CCC(NC(=O)Nc2cccc(Cl)c2Cl)CC1,-2.33,-0.39,6
CCOC(=O)c1cc(Cl)ccc1OCCCON1C(=N)N=C(N)NC1(C)C,1.75,3.52,3.08
CS(=O)(=O)c1ccc(CNCc2ccc(-c3ccc(-c4nc5cc(F)ccc5[nH]4)s3)cc2)cc1,11.6,10.9,8.75
CCC(CN1C(=N)NC(c2ccccc2)(c2ccccc2)C1=O)c1ccccc1 (stereo not drawn),-0.75,-2.3,0.9
COc1ccc2nccc(N3CCC(SCCNCc4ccc5c(n4)NC(=O)CO5)C3)c2n1 (stereo not drawn),0.4,2.93,2.08
Nc1ccc2[nH]cc(C3CCN(CC4CCC(NC(=O)/C=C/c5ccccc5Cl)CC4)CC3)c2n1 (stereo not drawn),3.23,3.23,2.48
CN1CCCC(CN2CCN(Cc3cccc(-c4ccc(-c5nc6ccccc6[nH]5)cc4)c3)CC2)C1 (stereo not drawn),7.48,9.12,6.63
O=C(Nc1ccc(C(F)(F)F)cc1)c1cccc(S(=O)(=O)NC2CCN(CC3CCCCC3)CC2)c1,5.27,5.53,4.52
COc1ccc2c(c1)CCCC2NCCCCNC(=O)c1ccc(NC(=O)c2ccc(Cl)cc2)cc1 (stereo not drawn),1.92,0.37,0.82

SMILES,inhibition [1] [%],inhibition [2] [%],inhibition [3] [%]
O=C(COc1ccc(F)cc1)NC1CCN(c2ccnc3cc(Cl)ccc23)C1 (stereo not drawn),7.22,6.11,6.88
COc1nc2c(CCN3CCC(NCc4ccc5c(c4)NC(=O)CO5)CC3)c(Cl)cnc2cc1F,3.07,0.9,1.45
CCN(CC)CCNC(=O)c1ccc(NC(=O)c2ccc(-c3cc(NC(=O)CC4CCCC4)ccc3C)cc2)cc1,2.1,1.64,2.4
O=C(CC(=O)Nc1cc(Cl)cc(Cl)c1)Nc1cc(Cl)cc(Cl)c1,-1.77,-3.47,0.68
O=C(NC1CC1)c1cnc(N2CCN(Cc3ccc(Cl)cc3)CC2)c(Cl)c1,5.43,1.16,-5.97
CCN(CCCN1CCCCC1)c1cc(C)nc(Nc2ccc(C)cc2Cl)n1,9.81,7.68,7.34
CCc1ccccc1OCCCON1C(=N)N=C(N)NC1(C)C,28.6,37.9,29.2
Cc1ccc(S(=O)(=O)N(C)c2ccccc2C(=O)Nc2ccccc2Oc2ccccc2)cc1,-0.78,-0.51,-3.37
O=C(NCCCCCN1CCC(c2ccc(O)cc2)CC1)c1ccc(-c2ccccc2)cc1,5.44,3.34,6
COc1ccc(CCNc2nc(N)c3cc(OC)c(OC)cc3n2)cc1,2.3,3.91,1.41
CCOc1cc(N)c2nc3ccc([N+](=O)[O-])cc3cc2c1,16.1,20.1,6.39
CN(CCC1CCN(C(=O)/C=C/c2ccc(Cl)c(Cl)c2)CC1)C1CCC(c2c[nH]c3ccccc23)CC1 (stereo not drawn),7,8.06,3.97
CC(C)(C)c1ccc(CN2CCCCC(NC(=O)c3cc(-c4ccccc4Cl)cs3)C2)cc1 (stereo not drawn),2.83,3.91,1
CN1CCCC(CN2CCN(Cc3cccc(-c4csc(-c5nc6ccccc6[nH]5)c4)c3)CC2)C1 (stereo not drawn),3.41,1.68,1.91
Nc1cccc(CNCc2cccc(-c3ccc(-c4nc5ccccc5[nH]4)s3)c2)c1,7.77,8.55,5.7
COc1cc2c(cc1C(F)(F)F)N(C(=O)Nc1cc(-c3ccncc3)cc(-c3cccnc3)c1)CC2,3.84,-0.38,-0.7
CCCCCN1CCCN(Cc2cccc(NC(=O)c3ccc(-c4ccccc4)cc3)c2)CC1,-0.68,-0.99,2.3
Cc1cc2ncn(-c3ccnc(N4CCN(CCCN5CCCC5)CC4)n3)c2cc1C,4.77,3.43,2.01
O=C(/C=C/c1ccc(Cl)c(Cl)c1)NCCCCCN1CCCN(C(=O)Nc2ccc([N+](=O)[O-])cc2)CC1,1.18,1.11,4.07
OC(c1cc(C(F)(F)F)nc2c(F)cccc12)C1CCCCN1 (stereo not drawn),0.27,1.52,1.48
Clc1ccc(-c2cc(-c3csc(NCCN4CCOCC4)n3)on2)c(Cl)c1,12.4,9.19,10.6
O=c1cc(NCCCNC2CCOc3c(Cl)cccc32)[nH]c2ccccc12 (stereo not drawn),0.96,1.67,2.03
CC(C)(C)CN1C(=O)C(c2ccccc2)(c2ccccc2)N=C1N,2.88,2.58,1.88
CN1CCC(N(Cc2ccc(N3CCN(Cc4c[nH]c5ccc(Cl)cc45)CC3)nc2)C2CC2)CC1,9.81,4.81,10.7

SMILES,inhibition [1] [%],inhibition [2] [%],inhibition [3] [%]
CN(Cc1ccccc1)C(=O)CCNS(=O)(=O)c1cc(Br)cnc1N,2.6,3.87,6.07
COc1ccc2c(-c3ccccc3)noc2c1,0.37,0.1,1.42
CCCNCc1c(O)ccc2c(CNCCC)c(O)ccc12,0.17,-0.89,0.49
O=C(Nc1ccc([N+](=O)[O-])cc1Cl)c1cc2ccccc2cc1O,0.6,1.59,1.3
O=[N+]([O-])c1ccccc1/C=N/Nc1ccnc2ccc(C(F)(F)F)cc12,-0.59,2.42,0.08
CC1CCCN(S(=O)(=O)c2ccc(NC(=O)c3cc(-c4ccccc4O)n[nH]3)cc2)C1 (stereo not drawn),1.49,3.54,0.62
Cn1cncc1C(=O)Nc1ccc(-c2cccc(-c3nc4cc(C(F)(F)F)ccc4[nH]3)c2)cc1,1.53,1.11,2.32
COc1cc2ccccc2c(OC)c1CNCCCCCCNCc1c(OC)cc2ccccc2c1OC,11.1,7.88,12.4
CC(C)c1ccc2oc(-c3ccc(NC(=O)c4ccc([N+](=O)[O-])o4)cc3)nc2c1,10.9,10.2,4.26
CCN(CC)CCN(Cc1ccc(-c2ccc(C(F)(F)F)cc2)cc1)C(=O)Cn1c(CCc2cc(F)ccc2F)nc(=O)c2ccccc21,1.25,-1.65,1.58
Cc1ccc(C2=NNC3(S2)C(=O)Nc2ccc(C)cc23)cc1 (stereo not drawn),-2.4,2.71,3.44
CCOc1ccc(NC(=O)c2ccc(CN3CCCN(Cc4cccc(O)c4)CC3)cc2)cc1,3.91,3.89,4.11
COc1ccc(NC(=O)[C@H](Cc2ccccc2)Nc2cc(C)nc(NCCc3ccccc3)n2)cc1,5.74,6.29,5.16
COc1ccc(O)cc1Cc1cnc2nc(N)nc(N)c2c1C,-0.06,1.16,0.83
CC1CN(c2cnn(C/C=C/c3ccc(NC(=O)c4ccc([N+](=O)[O-])cc4)cc3)c(=O)c2Cl)CC(C)N1 (stereo not drawn),-0.1,1.74,0.18
O=C(Nc1ccc2c(c1)CCN2C1CCN(Cc2csc3ccccc23)C1)c1ccco1 (stereo not drawn),2.05,2.08,1.45
Cc1nc(C)c(-c2ccc(Oc3ccc(Cl)c(Cl)c3)cc2)c(O)c1Cl,1.91,1.63,2.1
Cc1c(Oc2ccc(-n3ccnc3)cc2)ncnc1N1CCC2(CC1)CNCc1ccccc12,10.5,8.76,2.5
CC(=O)NCCNc1cc(N2CCc3ncnc(Nc4ccc(OCc5c(F)cccc5F)c(Cl)c4)c3C2)ncn1,0.69,1.6,1.84
CCN(CC)CCN(Cc1ccc(-c2ccc(C(F)(F)F)cc2)cc1)C(=O)Cn1c(CCc2cc(F)cc(F)c2)nc(=O)c2ccccc21,1,1.07,1.47
NC1CCCN(Cc2ccc(-c3cccc(-c4nc5ccccc5[nH]4)c3)cc2)C1 (stereo not drawn),3.53,4.34,4.25
CCC(C)NS(=O)(=O)c1ccc2nc(Nc3ccc(C)c(Cl)c3)n([C@H](C)C(C)(C)C)c2c1 (stereo partly drawn),2.63,2.57,0.57
CC(Cc1ccc(CN2CCN(Cc3ccccc3)CC2)cc1)NCC(O)c1cccc(C(F)(F)F)c1 (stereo not drawn),5.03,4.18,5.25
